The list is not random: actives were taken first. Their share in the collection is about 2.2%.
Mot1-301 SUMO = yeast Mot1-301 growth rescue at high temperature, primary screen, SUMOylation pathway inhibitor project, S. cerevisiae, ATP luminescence, 38.5C. S. cerevisiae Mot1-301 growth rescue; percent above DMSO median, 100 means doubled. growth rescue, % at 18.8 µM. 320,000 tested, 1% active;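 active means every valid replicate shows activation above 250% relative to neutral control wells; inactive means the rest, any valid replicate at or below 250%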;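 further: OY570 slx delta 5 strain wells were the positive control but not used for scaling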
GASC-1 inh = inhibitors of GASC-1 histone demethylase, primary screen, biochemical, fluorescence, DELFIA europium; GST-JMJD2C(1-420) H3K9me3 demethylation; 330,000 tested, 0.069% active; Lysine-specific demethylase 4C (Homo sapiens), Q9H3R0; inhibition, % at 2.35 µM;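 active means more than half of a compound's replicate wells show inhibition beyond 50%, single wells judged on their own value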;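 further: signal counts dimethyl H3K9 product captured on neutravidin plate; 0% = median of DMSO wells and 100% = 0.3 times that DMSO median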
Target sequence (Q9H3R0 1-420 limits assumed): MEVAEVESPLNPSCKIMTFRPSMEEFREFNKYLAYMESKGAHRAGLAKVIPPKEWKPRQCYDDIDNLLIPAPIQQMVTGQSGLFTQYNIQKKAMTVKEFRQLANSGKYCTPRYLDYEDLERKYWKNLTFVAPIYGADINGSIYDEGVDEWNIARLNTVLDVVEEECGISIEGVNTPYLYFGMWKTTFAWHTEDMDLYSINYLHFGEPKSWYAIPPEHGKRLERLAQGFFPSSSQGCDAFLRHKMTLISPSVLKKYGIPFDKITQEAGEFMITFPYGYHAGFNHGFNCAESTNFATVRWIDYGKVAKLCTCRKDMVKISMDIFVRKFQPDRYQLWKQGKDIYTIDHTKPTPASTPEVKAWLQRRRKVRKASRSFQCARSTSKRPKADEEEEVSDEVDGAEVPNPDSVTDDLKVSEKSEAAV
PHOSPHO1 inh = PubChem AID 1565; Phosphoethanolamine/phosphocholine phosphatase (Homo sapiens), Q8TCT1; recombinant PHOSPHO1, absorbance phosphatase assay; inhibition, % at 13.3 µM; 290,000 tested, 1.1% active; in the data active means inhibition above about 60%
p-CIP stab down = p/CIP-EGFP fusion destabilizers, primary screen, fluorescence, F442A cells. Q05BA5. 16 h. decrease of EGFP signal, % at 10 µM. 290,000 tested, 0.01% active. AID 1984, 2009;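 active means EGFP signal decrease of at least 30% at 10 µM or well 3 SD below plate mean, unless failing retest; inactive means the rest, including hits failing retest or dose response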
HDAC3 inh = HDAC3 deacetylase inhibitors, primary screen, biochemical, fluorescence, cell-free homogeneous; Histone deacetylase 3 (Homo sapiens), O15379; recombinant HDAC3, fluorogenic peptide/trypsin coupled; inhibition, % at 8.3 µM; 320,000 tested, 0.15% active; AID 2718, 2010; in the data active means inhibition above about 26%, passing the limit was not always enough
PvdQ acylase = P. aeruginosa PvdQ acylase inhibitors, primary screen, biochemical, fluorescence, plate reader and imaging, single point; PvdQ acylase [Pseudomonas aeruginosa LESB58]; AID 488965, 2010; purified PvdQ acylase; inhibition, % at 10 µM; 340,000 tested, 0.063% active; in the data active means inhibition above about 30%, passing the limit was not always enough;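 further: 0% = vehicle neutral wells and 100% = reference inhibitor wells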
Yeast Mot1 SUMO = growth restoration of Mot1-301 yeast on galactose, dose response, SUMO pathway inhibitor project, whole organism, S. cerevisiae, ATP luminescence, cherry-picked samples; growth activity, percent, % at 42 µM; S. cerevisiae Mot1-301 galactose growth, 24 h; -100 = growth of slx-deleted rescue strain; shares compounds with Mot1-301 SUMO; 2,300 tested, under 10 active;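 active means Signal drops as the depositor expects, and the fitted half-maximal dose is no more than ten times the top valid tested dose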;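 further: more negative values mean stronger growth rescue toward the control strain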
* marks the source's active call; other numbers are inactive results; · = not tested or not shown; + = active, no number; [ ] = dose if it differs, or a comment.

SMILES	Mot1-301 SUMO	GASC-1 inh	PHOSPHO1 inh	p-CIP stab down	HDAC3 inh	PvdQ acylase	Yeast Mot1 SUMO
c1ccc2[nH]c(CSc3nccs3)nc2c1	370.7*	-23.8	0.1	-18.2	5.7	2.5	0.3
CN(C)C(=O)c1cc(C(=O)c2ccc(C(F)(F)F)cc2F)c[nH]1	499.5*	-0.6	44.8	-4.4	4.1	-0.5	0.1
O=C(NCc1cccnc1)C1CCN(S(=O)(=O)c2cccnc2)CC1	+	6.9	12.4	4.1	2.5	-7.2	-0.7
O=C(c1cccn2c(=O)c3ccccc3nc12)N1CCN(c2ccccn2)CC1	16.2	-3.6	10.6	8.0	-2.7	-10.8	·
O=C(CSc1ncn[nH]1)Nc1cccc(S(=O)(=O)N2CCCCCC2)c1	499.1*	-3.3	-15.3	-9.5	-1.9	-14.5	0.0
Cc1ccc(Cl)cc1NC(=O)COC(=O)CCN1C(=O)C2CC=CCC2C1=O (stereo not drawn)	-21.1	8.9	·	·	1.2	-3.8	·
CCOc1ccc(C(=O)Nc2ccc(CN3CCOCC3)cc2)cc1Br	364.9*	11.6	20.1	2.5	1.7	7.0	0.5[21 µM]
Cc1ccc(-n2c(C)cc(C(=O)CSc3n[nH]c(N)n3)c2C)cc1	-12.8	0.4	-26.6	-7.1	9.1	-16.4	·
O=C(NCc1ccccc1)C(c1ccc(F)cc1)N(C(=O)c1csnn1)C1CC1 (stereo not drawn)	-1.5	-4.9	20.0	3.2	-7.2	-1.4	·
COC(=O)[C@H](Cc1ccccc1)NS(=O)(=O)c1ccc(F)cc1Br	·	·	·	·	·	-5.3	·
CCCCCN(C(=O)CCC(=O)OCCOc1cccc(Cl)c1)c1c(N)n(CCCC)c(=O)[nH]c1=O	-5.6	-5.1	·	·	5.1	-9.5	·
CCCCNC(=O)C1C2C=CC3(CN(Cc4ccc(C)cc4)C(=O)C13)O2 (stereo not drawn)	858.7*	-15.5	40.8	0.6	-1.7	12.4	0.1
COc1cccc(C(=O)N=c2sc3cc(S(C)(=O)=O)ccc3n2C)c1	-11.9	11.3	1.1	-9.0	-13.2	9.1	·
CN(C)C(CNC(=O)c1cc2ccccc2o1)c1ccco1 (stereo not drawn)	193.5	-1.4	·	·	-12.5	-11.6	·
NNC(=O)/C(=C/c1cccs1)NC(=O)c1ccccc1Cl	-18.8	44.7	40.7	-10.6	5.5	-6.1	·
Cc1ccc(C)c(NC(=S)NC(=O)c2cncc(Br)c2)c1	571.4*	-2.1	·	·	3.6	·	-0.3
CNn1cnc2ccsc2c1=O	9.1	-5.9	15.2	-2.0	-0.1	4.3	·
OC(c1ccccc1)(C1CCCCC1)C(CN1CCOCC1)c1ccccc1 (stereo not drawn)	459.8*	-9.5	32.6	-9.7	13.8	-0.7	-0.5
Cc1ccccc1CNC(=O)CN(c1cccc([N+](=O)[O-])c1)S(C)(=O)=O	238.0	-0.8	8.1	11.6	3.1	-10.7	·
CN(C#N)c1nc(Cl)nc(Nc2cccc(Cl)c2)n1	596.8*	1.4	3.0	-8.6	-6.1	-5.2	0.1
COc1ccc(N2C(=O)CSC23CCCCC3)cc1	+	41.7	11.1	-46.6	0.3	-7.0	0.8
Cc1nc2c3ccccc3nc(NNC(=O)CCC(=O)N3CCCC(C)C3)n2n1 (stereo not drawn)	455.0*	0.5	33.2	8.7	-2.8	-9.3	0.0
O=C(NC1CCc2ccccc21)c1cc(COc2ccc(F)cc2F)on1 (stereo not drawn)	396.1*	0.3	18.3	5.8	·	5.4	0.1
O=C(Nc1ccc(-c2nc3ccccc3s2)c(OC(=O)c2ccccc2)c1)c1ccccc1	8.6	-1.9	-14.4	4.6	1.1	-6.1	·
COc1cc(/C=N/NC(=O)c2cccnc2)ccc1OCC(=O)N1CCOCC1	768.4*	-6.9	-8.9	-5.3	5.8	14.4	0.0
S=c1[nH]nc(-c2ccc(Br)o2)n1Cc1ccccc1	-14.9	-2.7	-35.8	16.5	3.1	0.1	·
CCN(CC)S(=O)(=O)c1ccc(C(=O)NCCc2cc3c(OC)ccc(OC)c3[nH]c2=O)cc1	437.6*	-5.1	13.5	-17.2	3.7	2.0	-0.5
Cc1ccc(C)c(-n2cc(CN3CCCN(C=O)CC3)c(-c3ccccc3)n2)c1	298.2	14.0	44.0	5.4	-3.6	3.4	·

Screening results as filed in PubChem.
